Assay [1] addresses Photoreceptor-specific nuclear receptor (Homo sapiens) (UniProt Q9Y5X4). Briefly: NR2E3 agonist confirmation in cells, cell-based, luminescence, CHO-S two-hybrid (AID 624378).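 Also: 0% = DMSO in NR2E3 cells and 100% = DMSO in cells lacking NR2E3.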 The note with it: CHO-S mammalian two-hybrid NR2E3-NCOR, luciferase luminescence; at 3.98 µM; active compounds read high.
Assay [2] in a line: GAL4-VP16 reporter modulators, confirmation, counter-screen for NR2E3 agonist project, cell-based, luminescence, CHO-S, high throughput (AID 624379;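 active = mean inhibition above a cutoff equal to the average over all tested compounds plus one standard deviation, cut at about 70% in these data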;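 also: luciferase from a UAS reporter driven by GAL4-VP16 transactivation; 0% = DMSO with VP16-transfected cells and 100% = DMSO with cells lacking VP16; higher means less reporter light so more repression of VP16 activity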). The note with it: CHO-S GAL4-VP16 luciferase reporter, at 3.98 µM, active compounds read high. A general note: Counterscreens check selectivity or assay interference.
Assay [3] can be described thus: Gal4-VP16 luciferase reporter inhibitors, counter-screen for COUP-TFII antagonist project, cell-based, luminescence, HEK293 (AID 687007; in the data active = inhibition above about 13%). As to conditions: at 8.5 µM, active compounds read high.
In assay [4] the target is COUP transcription factor 2 (Homo sapiens) (UniProt P24468). Briefly: NR2F2 transcriptional activity inhibitors, confirmation, cell-based, luciferase reporter, HEK293, triplicate (AID 687008;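 active = mean inhibition over three repeats above a set limit taken from the earlier primary screen, cut at about 38% in these data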;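 also: 100% = cells given the luciferase reporter alone without the COUP-TF2 vector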). The note with it: HEK293 NGFI-A luciferase reporter, luminescence; at 8.5 µM; active compounds read high.
Assay [5] concerns transactivating tegument protein VP16 (Human herpesvirus 1). Kind of assay: VP16 transactivation reporter inhibitors, counter-screen for SRC2 inhibitor project, cell-based, luminescence, single concentration (AID 652007; in the data active = inhibition above about 36%). The note with it: cell-based VP16 transactivation luciferase reporter, at 8.9 µM, active compounds read high.
Assay [6] addresses Nuclear receptor coactivator 2 (Homo sapiens) (UniProt Q15596). Briefly: SRC2 coactivator transcriptional activity inhibitors, confirmation, cell-based, luminescence, HEK293, triplicate (AID 652008;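 active = mean inhibition above 46.5%, the solvent-only control mean plus 3 SD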;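 also: 0% = DMSO-treated cells and 100% = Gossypol at 36 µM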). The note with it: HEK293 GAL4-SRC2 luciferase reporter, at 8.9 µM, active compounds read high.
The nature of assay [7]: StAR promoter reporter inhibitors, counter-screen for LRH-1 inverse agonist project, cell-based, luminescence, high throughput (AID 651611; in the data active = inhibition above about 28%). As to conditions: StAR promoter luciferase reporter counterscreen, at 3.6 µM, active compounds read high.
In assay [8] the target is Nuclear receptor subfamily 5 group A member 2 (Homo sapiens) (UniProt O00482). Kind of assay: LRH-1 (NR5A2) inverse agonists, retest, confirmation, cell-based, luminescence (AID 651613; in the data active = inhibition above about 42%;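 also: HEK293T cells co-transfected with LRH-1 and StAR promoter luciferase reporter; 0% = vehicle wells and 100% = parental cells lacking receptor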). As to conditions: cell-based LRH-1 luciferase reporter, inverse agonism; at 3.6 µM; active compounds read high.
Assay [9] addresses Steroidogenic factor 1 (Homo sapiens) (UniProt Q13285). Kind of assay: SF1 (NR5A1) inverse agonists, counter-screen for LRH-1 inverse agonist project, cell-based, luminescence, high throughput (AID 651614; in the data active = inhibition above about 44%;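 also: cells cotransfected with StAR promoter reporter and SF1 expression vector; 0% = vehicle on cells with receptor and 100% = vehicle on cells lacking receptor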). As to conditions: cell-based SF1 luciferase reporter, at 3.6 µM, active compounds read high.
Assay [10] can be described thus: VP16 transactivation reporter inhibitors, counter-screen for LRH-1 inverse agonist project, cell-based, luminescence, high throughput (AID 651615; in the data active = inhibition above about 33%). As to conditions: Gal4-VP16 luciferase reporter cells, at 3.6 µM, active compounds read high.
The subject of assay [11] is DAF-12 nuclear receptor (Heterodera glycines), GAL4-LBD fusion. Briefly: H. glycines DAF-12 receptor agonists, confirmation, cell-based, luminescence, HEK293, GAL4-LBD fusion (AID 743050;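 active = mean activation over triplicate wells above the hit cutoff derived from the earlier primary screen, cut at about 11% in these data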;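 also: 0% = DMSO low control and 100% = 2 mM sodium butyrate high control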). As to conditions: HEK293 GAL4-hgDAF12 luciferase reporter, agonist mode; at 6.8 µM; active compounds read high; percent of butyrate response. On the technique in general: Reporter assays use an easily measured gene product as a stand-in for the process of interest.

In assay [12] the target is Oxysterols receptor LXR-beta (Homo sapiens) (UniProt P55055). Briefly: LXR agonists, Gal4 luciferase reporter, confirmation, counter-screen for hgDAF-12 agonist project, cell-based, luminescence, HEK293, H. glycines campaign (AID 743051;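 active = mean activation of the triplicate above a set limit carried over from the primary screen, none filed active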). The note with it: 24 h, at 6.8 µM, active compounds read high.
Assay [13] is described as follows: growth loss of phage-infected RecBCD+ E. coli, confirmation, RecBCD inhibitor project, absorbance, E. coli V66, T4 gene 2 phage (AID 651982;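 active = mean inhibition over triplicates exceeding the hit threshold derived in the original primary screen, cut at about 11% in these data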). As to conditions: E. coli V66 + T4 2- phage, growth OD; at 11.9 µM; active compounds read high.
Assay [14] in a line: E. coli viability inhibition, counter-screen for RecBCD inhibitor project, absorbance, high throughput (AID 651983; in the data active = inhibition above about 20%;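 also: E. coli strain V66 grown with compound alone and no phage infection; 0% = bacteria with DMSO vehicle only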). The note with it: absorbance (OD) growth, at 11.9 µM, active compounds read high.
A short description of assay [15]: growth loss of phage-infected AddAB-carrying E. coli, confirmation, counter-screen for RecBCD inhibitor project, absorbance, E. coli V3065, T4 phage (AID 651984;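 active = mean inhibition above the solvent-only control wells' mean plus 3 SD, cut at about 22% in these data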;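 also: higher means less bacterial growth from phage killing when AddAB is blocked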). The note with it: E. coli expressing H. pylori AddAB + T4 phage, OD growth; at 11.9 µM; active compounds read high; gene 2 mutant T4, recBCD-deleted host.

The values that follow come from PubChem BioAssay.

Unmarked numbers belong to inactive results. This is one part of the list. Active and inactive are the calls of the source.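 The calls were made as follows, unless noted: active = average inhibition above a cutoff equal to the mean inhibition of all tested compounds plus one SD (cut at about 70% in these data); inactive = the rest.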

Sequence of Nuclear receptor subfamily 5 group A member 2 (Homo sapiens) (O00482 whole entry, looked up): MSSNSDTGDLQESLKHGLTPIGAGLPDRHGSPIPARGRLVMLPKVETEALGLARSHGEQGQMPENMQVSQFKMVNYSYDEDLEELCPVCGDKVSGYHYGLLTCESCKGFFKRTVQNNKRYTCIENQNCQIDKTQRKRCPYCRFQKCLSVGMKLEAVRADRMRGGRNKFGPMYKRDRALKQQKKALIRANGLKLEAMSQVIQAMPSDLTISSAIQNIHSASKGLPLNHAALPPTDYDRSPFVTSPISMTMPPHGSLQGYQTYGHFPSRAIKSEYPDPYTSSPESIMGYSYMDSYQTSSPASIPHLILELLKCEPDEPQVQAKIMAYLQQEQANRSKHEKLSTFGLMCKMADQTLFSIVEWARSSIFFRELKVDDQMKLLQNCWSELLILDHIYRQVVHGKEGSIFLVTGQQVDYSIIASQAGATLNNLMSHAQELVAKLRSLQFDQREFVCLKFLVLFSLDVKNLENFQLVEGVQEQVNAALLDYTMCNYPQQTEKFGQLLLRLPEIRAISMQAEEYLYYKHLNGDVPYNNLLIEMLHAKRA
Sequence of COUP transcription factor 2 (Homo sapiens) (P24468 whole entry, looked up): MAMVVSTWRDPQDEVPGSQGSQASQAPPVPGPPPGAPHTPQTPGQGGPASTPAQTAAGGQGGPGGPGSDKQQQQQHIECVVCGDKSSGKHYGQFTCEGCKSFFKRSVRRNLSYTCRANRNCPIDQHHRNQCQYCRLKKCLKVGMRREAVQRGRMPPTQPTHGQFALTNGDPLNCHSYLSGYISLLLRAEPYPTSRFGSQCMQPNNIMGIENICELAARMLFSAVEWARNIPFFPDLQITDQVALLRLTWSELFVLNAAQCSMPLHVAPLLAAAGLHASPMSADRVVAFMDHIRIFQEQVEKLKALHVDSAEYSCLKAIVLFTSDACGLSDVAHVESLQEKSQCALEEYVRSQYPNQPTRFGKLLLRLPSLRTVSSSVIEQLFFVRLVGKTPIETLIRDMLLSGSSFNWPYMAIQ
Sequence of Steroidogenic factor 1 (Homo sapiens) (Q13285 whole entry, looked up, the tested form may be a part): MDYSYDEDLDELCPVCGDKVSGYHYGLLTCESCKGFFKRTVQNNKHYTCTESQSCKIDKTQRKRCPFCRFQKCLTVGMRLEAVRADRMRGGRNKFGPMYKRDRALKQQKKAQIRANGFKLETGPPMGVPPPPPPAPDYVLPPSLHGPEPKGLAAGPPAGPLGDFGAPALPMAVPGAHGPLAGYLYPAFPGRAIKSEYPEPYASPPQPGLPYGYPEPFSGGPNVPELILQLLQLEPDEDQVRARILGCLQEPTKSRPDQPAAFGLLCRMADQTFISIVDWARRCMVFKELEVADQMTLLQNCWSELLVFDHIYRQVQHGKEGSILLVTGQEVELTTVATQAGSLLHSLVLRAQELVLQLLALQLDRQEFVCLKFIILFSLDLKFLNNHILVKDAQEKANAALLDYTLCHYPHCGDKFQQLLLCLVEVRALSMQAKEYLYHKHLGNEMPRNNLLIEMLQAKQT
Sequence of Nuclear receptor coactivator 2 (Homo sapiens) (Q15596 whole entry, looked up, the tested form may be a part): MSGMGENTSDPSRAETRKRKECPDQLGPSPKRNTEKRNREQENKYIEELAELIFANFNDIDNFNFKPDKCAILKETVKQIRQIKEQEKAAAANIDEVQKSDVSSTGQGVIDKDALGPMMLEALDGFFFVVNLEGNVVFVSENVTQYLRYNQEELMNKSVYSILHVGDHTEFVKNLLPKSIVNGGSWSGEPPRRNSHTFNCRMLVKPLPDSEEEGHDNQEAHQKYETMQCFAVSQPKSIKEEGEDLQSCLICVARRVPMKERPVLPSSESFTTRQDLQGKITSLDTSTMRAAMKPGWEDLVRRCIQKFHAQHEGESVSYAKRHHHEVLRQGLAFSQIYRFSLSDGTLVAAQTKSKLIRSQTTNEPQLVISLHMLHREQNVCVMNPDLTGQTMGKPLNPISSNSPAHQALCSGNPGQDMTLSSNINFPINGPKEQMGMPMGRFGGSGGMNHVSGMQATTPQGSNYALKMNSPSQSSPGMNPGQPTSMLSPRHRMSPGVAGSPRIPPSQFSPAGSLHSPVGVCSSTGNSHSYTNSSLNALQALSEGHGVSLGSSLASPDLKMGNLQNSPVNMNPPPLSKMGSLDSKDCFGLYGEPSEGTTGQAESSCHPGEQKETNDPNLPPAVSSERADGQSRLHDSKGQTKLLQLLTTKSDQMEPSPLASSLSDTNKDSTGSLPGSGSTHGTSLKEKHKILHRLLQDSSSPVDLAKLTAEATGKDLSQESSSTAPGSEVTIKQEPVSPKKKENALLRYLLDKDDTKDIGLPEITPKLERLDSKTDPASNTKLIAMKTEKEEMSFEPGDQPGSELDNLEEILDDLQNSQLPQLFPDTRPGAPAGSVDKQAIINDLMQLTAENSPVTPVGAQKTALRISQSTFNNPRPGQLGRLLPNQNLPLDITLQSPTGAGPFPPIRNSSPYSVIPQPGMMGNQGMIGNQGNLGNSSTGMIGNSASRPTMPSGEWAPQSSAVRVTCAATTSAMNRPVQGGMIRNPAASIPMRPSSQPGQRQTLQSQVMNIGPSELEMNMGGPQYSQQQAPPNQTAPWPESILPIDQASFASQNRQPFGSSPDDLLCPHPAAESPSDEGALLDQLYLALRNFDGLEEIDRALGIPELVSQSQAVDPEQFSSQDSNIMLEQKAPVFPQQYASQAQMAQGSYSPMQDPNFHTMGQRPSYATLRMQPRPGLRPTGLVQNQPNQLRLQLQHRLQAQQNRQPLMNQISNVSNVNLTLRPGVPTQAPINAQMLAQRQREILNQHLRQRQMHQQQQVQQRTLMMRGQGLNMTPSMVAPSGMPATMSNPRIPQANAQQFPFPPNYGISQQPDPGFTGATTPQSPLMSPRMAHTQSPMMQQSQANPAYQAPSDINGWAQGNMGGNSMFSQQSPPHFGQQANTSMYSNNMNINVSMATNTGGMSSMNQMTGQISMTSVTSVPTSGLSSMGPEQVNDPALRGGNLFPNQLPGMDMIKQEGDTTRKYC
Sequence of Photoreceptor-specific nuclear receptor (Homo sapiens) (Q9Y5X4 whole entry, looked up, the tested form may be a part): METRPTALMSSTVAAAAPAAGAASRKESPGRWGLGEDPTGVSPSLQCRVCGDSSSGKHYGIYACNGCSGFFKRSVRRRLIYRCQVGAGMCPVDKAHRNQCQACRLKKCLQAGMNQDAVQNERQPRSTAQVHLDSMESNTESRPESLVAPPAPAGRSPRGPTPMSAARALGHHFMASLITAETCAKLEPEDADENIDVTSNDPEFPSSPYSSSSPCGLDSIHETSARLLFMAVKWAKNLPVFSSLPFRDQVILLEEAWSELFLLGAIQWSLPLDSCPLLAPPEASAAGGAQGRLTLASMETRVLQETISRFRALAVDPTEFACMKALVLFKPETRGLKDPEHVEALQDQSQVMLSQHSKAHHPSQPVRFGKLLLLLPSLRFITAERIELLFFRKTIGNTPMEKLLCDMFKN
Sequence of Oxysterols receptor LXR-beta (Homo sapiens) (P55055 whole entry, looked up, the tested form may be a part): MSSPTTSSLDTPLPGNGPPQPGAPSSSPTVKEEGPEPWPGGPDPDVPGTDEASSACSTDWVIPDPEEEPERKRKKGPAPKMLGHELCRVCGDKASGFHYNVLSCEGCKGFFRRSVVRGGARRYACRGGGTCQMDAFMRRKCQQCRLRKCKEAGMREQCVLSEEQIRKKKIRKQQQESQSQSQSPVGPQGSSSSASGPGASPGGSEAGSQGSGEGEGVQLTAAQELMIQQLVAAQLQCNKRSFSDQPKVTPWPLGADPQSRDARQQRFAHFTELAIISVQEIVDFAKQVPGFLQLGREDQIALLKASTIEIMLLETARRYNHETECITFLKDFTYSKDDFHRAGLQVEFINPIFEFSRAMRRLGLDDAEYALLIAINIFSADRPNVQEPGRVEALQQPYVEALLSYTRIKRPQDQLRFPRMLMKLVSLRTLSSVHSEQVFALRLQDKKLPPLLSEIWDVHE

As for `CCn1c(CNC(=O)c2cc(OC)c(OC)c(OC)c2)cc2cc(C)ccc21`, the inhibition in assay [1] was 85.2% (active); in assay [2], 71% (active); in assay [3], 4.19%; in assay [4], 15.9%.
Turning to `COc1ccc(-n2c(C)cc(C(=O)CSc3nnc(-c4cccs4)o3)c2C)cc1`, the inhibition was 61.9% in assay [1]; 66.9% in assay [2]; 20% in assay [5]; 33.9% in assay [6]; 0.72% in [3]; 34.1% in assay [4].
In the case of `Cc1ccnc(NC(=O)C2CCN(S(=O)(=O)c3c(C)c(C)cc(C)c3C)CC2)c1`, the inhibition is 83.3% (active) in [1]; 21.8% in assay [2]; 6.87% in [7]; 36.1% in assay [8]; 13.2% in assay [9]; 21.5% in assay [10]. Besides, the activation in [11] was 7.81%; in assay [12], 0.16%.
With `S=C(NCC1CCCO1)N1CCN(c2ccc(Cl)c(Cl)c2)CC1` (stereo not drawn), the inhibition is 89.2% (active) in assay [1] and 73.3% (active) in assay [2].
As for `C/C(=N\NC(=S)NCc1ccccc1)c1ccc(Cl)cc1`, the figures for the inhibition in assay [1] and in assay [2] were -1.78% and -14.2%, respectively.
`N#C[C@]1(S(=O)(=O)c2ccccc2)C[C@@H]2ON=C(c3cccc(Br)c3)[C@@H]2C1`: the inhibition in assay [1] is 88.5% (active); in [2] it was 75.2% (active); in assay [3] it was 2.59%; in assay [4] it was 14.3%.
Regarding `O=C(CSc1nc(Nc2ccccc2)nc(N2CCOCC2)n1)Nc1cc(Cl)ccc1O`, the figures for the inhibition in assay [1] and in assay [2] were 31.7% and 20.4%, respectively.
Regarding `O=[N+]([O-])c1ccc(NS(=O)(=O)c2ccccc2)c(Cl)c1`, the figures for the inhibition in assay [1] and in assay [2] were 77.9% (active) and 43.9%, respectively.
In the case of `COc1cccc(CNc2nc(NCc3ccccc3OC)nc3ccsc23)c1`, the inhibition in assay [1] was 82% (active); in [2], 61.6%; in assay [3], 2.96%; in [4], 18.9%.
The matching figures for `COc1ccc(CC(=O)Nc2nc(-c3ccc(F)c(F)c3)cs2)cc1OC`: 98% (active), 81.8% (active), 2.71% and 55.4% (active).
Take `O=C1C=C(c2ccnc3cc(Cl)ccc23)C[C@@H](c2ccc3c(c2)OCO3)C1`: the inhibition in assay [1] is 91.6% (active); in assay [2] it was 76.5% (active); in assay [3], 2.65%; in [4], 44.8% (active).
With `CCOC(=O)N1CCN(C(=O)c2ccc(S(=O)(=O)Nc3cccc(C(F)(F)F)c3)cc2)CC1`, the inhibition was 65.8% in assay [1] and 47.3% in assay [2].
Take `COCCNc1nc(-n2nc(C)cc2C)nc2sc3c(c12)CCCC3`: the results for the inhibition in assay [1] and in [2] were -8.21% and -32%, respectively.
Consider `COc1ccc(C(=O)NC2CCCc3c2cnn3-c2cccc(C)c2C)c(OC)n1` (stereo not drawn), for which the inhibition is 89.6% (active) in assay [1], 74.1% (active) in assay [2], -6.55% in assay [5] and 19.8% in assay [6].
For `Cn1c(Cc2cccc3ccccc23)nnc1SCC(=O)N1CCN(c2cccc(Cl)c2)CC1`, the inhibition is 78.1% (active) in assay [1], 30.7% in assay [2], -7.02% in assay [3] and 30.3% in assay [4].
Take `CNC(=O)c1sc(Nc2ccc(OCc3ccccc3)cc2)nc1C`: the inhibition in assay [1] is 37.7%; in assay [2], 30%.
The matching figures for `COc1cccc(NS(=O)(=O)c2ccc(-c3coc(C)n3)cc2)c1`: 10.9% and 37.3%.
The matching figures for `Cc1ccc(S(=O)(=O)N2CCN(c3ncnc4ccccc34)CC2)cc1`: 94.1% (active) and 80.5% (active).
Turning to `COc1ccc(CNS(=O)(=O)c2ccc(-c3cnc(C4CC4)o3)cc2)cc1`, the inhibition was 48.2% in assay [1] and 55.8% in assay [2].
For `Cc1ccc(S(=O)(=O)N2[C@@H](c3ccc(Br)cc3)C(C(=O)O)=C[C@H]2CC2CCCC2)cc1`, the inhibition in [1] was 26.2%; in [2], 26.5%.
The matching figures for `CCC(C)N1C(=O)S/C(=C/c2ccc(Sc3nc4ccccc4[nH]3)o2)C1=O` (stereo not drawn): 85.7% (active) and 69.8%.
Take `CCc1cc2c(NC3CCCC3)ncnc2s1`: the inhibition in [1] was 88.5% (active); in [2], 64%; in assay [3], 5.31%; in assay [4] it was 29.9%.
As to `CCCc1cc(=O)[nH]c(SCC(=O)Nc2sc3c(c2C#N)CCCC3)n1`, the inhibition in [1] was 15.4%; in [2] it was 41.8%.
With `O=C(/C=C/c1ccc([N+](=O)[O-])o1)NNC(=O)c1ccc(F)cc1`, the inhibition in assay [1] was 83.5% (active); in [2], 18.6%; in [13], 27.6% (active); in [14] it was 44.5% (active); in [15] it was 104% (active).
Take `Cc1nc(-c2ccc(F)cc2)c(CC(=O)Nc2cc(S(=O)(=O)N3CCCCC3)ccc2C)s1`: the inhibition in [1] is 56.8%; in [2], -7.22%.
`Cc1ccc(OCC(=O)c2cc(C)n(Cc3ccco3)c2C)c([N+](=O)[O-])n1`: the inhibition is 67.8% in assay [1], 52.5% in assay [2], 23.6% in assay [5] and 37.4% in assay [6].
Regarding `CCCOc1ccccc1C1CC(=O)Nc2cc3c(cc21)OCO3` (stereo not drawn), the values for the inhibition in assay [1] and in assay [2] were 28.9% and 26.1%, respectively.
Consider `CN(C(=O)CN1CCN(c2cc(-c3ccc(OCc4ccccc4)cc3)ncn2)CC1)c1ccccc1`, for which the inhibition in assay [1] was 51.3%; in [2], 52.7%; in assay [7], 14.7%; in assay [8], 46.5% (active); in assay [9], 46.4% (active); in assay [10] it was 25.7%. In addition, the values for the inhibition in assay [3] and in assay [4] were 1.06% and 31.7%, respectively.
As to `COc1ccccc1-n1nnnc1S(=O)(=O)Cc1ccc(Cl)cc1`, the inhibition in assay [1] is 10.2%; in [2], 19%; in assay [7], 41.7% (active); in assay [8], 51.6% (active); in assay [9] it was 40.4%; in [10], 34.2% (active).
Turning to `Cc1cc(C(=O)NC2CCCc3c2cnn3-c2cccc(C)c2C)c(C)o1` (stereo not drawn), the inhibition in assay [1] was 72.7% (active); in assay [2] it was 69.9%; in assay [3], -2%; in [4], 26.8%.

Usually inhibition stands for the drop in the measured response relative to a control, in per cent.
